# Data from the supplement of paper PMC8728848.
# The entries come from a sample that favours the strongest signals as a whole.
# B1: RNase 1 (Homo sapiens) (protein)
# chain: KESRAKKFQRQHMDSDSSPSSSSTYCNQMMRRRNMTQGRCKPVNTFVHEPLVDVQNVCFQEKVTCKNGQGNCYKSNSSMHITDCRLTNGSRYPNCAYRTSPKERHIIVACEGSPYVPVHFDASVEDST
# B2: DC SIGN CRD (Homo sapiens), Q9NNX6 (protein)
# chain: QPCPWEWTFFQGNCYFMSNSQRNWHDSITACKEVGAQLVVIKSAEEQNFLQLQSSRSNRFTWMGLSDLNQEGTWQWVDGSPLLPSFKQYWNRGEPNNVGEEDCAEFSGNGWNDDKCNLAKFWICKKSAWSHPQFEK
# Key:
# Test in all cases: glycan array binding signal (z-score within array); higher = stronger binding
# Conditions in all cases: glycan notation: IUPAC condensed, linker removed
# [1] = biological target: Fuc(a1-2)Gal(b1-3)GalNAc(b1-3)Gal(a1-4)Gal(b1-4)Glc
# Summary of the method: (§1)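 The Consortium for Functional Glycomics database supplied 3228 glycan arrays, of which those lacking an available protein sequence were dropped. The binding signal, a within-array Z-score, was averaged across arrays of the same protein sequence and across linkers. Negative scores can be read as non-binding.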
# [2] = biological target: Fuc(a1-2)Gal(b1-3)[Fuc(a1-4)]GlcNAc
# Summary of the method: as §1
# Fuc(a1-2)[Gal(a1-3)]Gal = biological target: Fuc(a1-2)[Gal(a1-3)]Gal
# Summary of the method: as §1
# [3] = biological target: Fuc(a1-3)[Gal3S(b1-4)]GlcNAc
# Summary of the method: as §1
# Gal(a1-4)Gal(b1-4)Gal = biological target: Gal(a1-4)Gal(b1-4)Gal
# Summary of the method: as §1
# Gal(a1-4)Gal(b1-4)GalNAc = biological target: Gal(a1-4)Gal(b1-4)GalNAc
# Summary of the method: as §1
# Gal(a1-4)GlcNAc = biological target: Gal(a1-4)GlcNAc
# Summary of the method: as §1
# [4] = biological target: Gal(b1-3)GalNAc(b1-3)Gal(b1-4)Glc
# Summary of the method: as §1
# [5] = biological target: Gal(b1-4)GalNAc(b1-3)[Fuc(a1-2)]Gal(b1-4)GlcNAc
# Summary of the method: as §1
# [6] = biological target: GalNAc(b1-3)Gal(a1-4)Gal(b1-4)GlcNAc
# Summary of the method: as §1
# [7] = biological target: GlcNAc(b1-3)[GlcNAc(b1-4)][GlcNAc(b1-6)]GlcNAc
# Summary of the method: as §1
# [8] = biological target: GlcNAc(b1-3)[GlcNAc(b1-6)]GlcNAc
# Summary of the method: as §1
# [9] = biological target: GlcNAc(b1-4)GlcNAc(b1-4)GlcNAc(b1-4)GlcNAc(b1-4)GlcNAc
# Summary of the method: as §1
# [10] = biological target: Man(a1-2)Man(a1-2)Man(a1-3)[Man(a1-2)Man(a1-6)[Man(a1-3)]Man(a1-6)]Man(b1-4)GlcNAc(b1-4)GlcNAc
# Summary of the method: as §1
# Man(a1-3)[Man(a1-6)]Man = biological target: Man(a1-3)[Man(a1-6)]Man
# Summary of the method: as §1
# [11] = biological target: Neu5Ac(a2-3)Gal(b1-3)GlcNAc6S
# Summary of the method: as §1
# [12] = biological target: Neu5Ac(a2-8)Neu5Ac(a2-8)Neu5Ac(a2-3)[GalNAc(b1-4)]Gal(b1-4)Glc
# Summary of the method: as §1
# [13] = biological target: Fuc(a1-2)Gal(b1-3)GalNAc(b1-4)[Neu5Ac(a2-3)]Gal(b1-4)Glc
# Summary of the method: as §1
# [14] = biological target: Fuc(a1-2)Gal(b1-4)[Fuc(a1-3)]GalNAc(b1-3)Gal(b1-4)[Fuc(a1-3)]GlcNAc
# Summary of the method: as §1
# [15] = biological target: Fuc(a1-2)Gal(b1-4)[Fuc(a1-3)]GalNAc(b1-3)Gal(b1-4)[Fuc(a1-3)]GlcNAc(b1-3)Gal(b1-4)[Fuc(a1-3)]GalNAc
# Summary of the method: as §1
# [16] = biological target: Fuc(a1-2)Gal(b1-4)[Fuc(a1-3)]GlcNAc
# Summary of the method: as §1
# [17] = biological target: Fuc(a1-2)[Gal(a1-3)]Gal(b1-4)Glc
# Summary of the method: as §1
# [18] = biological target: Fuc(a1-3)[Gal(b1-4)]GlcNAc(b1-4)Gal(b1-4)[Fuc(a1-3)]GlcNAc(b1-4)Gal(b1-4)[Fuc(a1-3)]GlcNAc
# Summary of the method: as §1
# [19] = biological target: Gal(b1-3)GalNAc(b1-4)Gal(b1-4)Glc
# Summary of the method: as §1
# [20] = biological target: Gal(b1-3)GalNAc(b1-4)[Neu5Ac(a2-3)]Gal(b1-4)Glc
# Summary of the method: as §1
# Gal4S(b1-4)GlcNAc = biological target: Gal4S(b1-4)GlcNAc
# Summary of the method: as §1
# Gal6S(b1-4)GlcNAc = biological target: Gal6S(b1-4)GlcNAc
# Summary of the method: as §1
# GlcA(b1-6)Gal = biological target: GlcA(b1-6)Gal
# Summary of the method: as §1
# [21] = biological target: GlcNAc(b1-4)[GlcNAc(b1-6)]GalNAc
# Summary of the method: as §1
# Neu5Ac(a2-3)Gal = biological target: Neu5Ac(a2-3)Gal
# Summary of the method: as §1
# [22] = biological target: Neu5Ac(a2-3)Gal(b1-3)[Fuc(a1-4)]GlcNAc
# Summary of the method: as §1
# [23] = biological target: Neu5Ac(a2-3)Gal(b1-4)GlcNAc
# Summary of the method: as §1
# [24] = biological target: Neu5Ac(a2-3)Gal6S(b1-4)[Fuc(a1-3)]GlcNAc
# Summary of the method: as §1
Binder,glycan array binding signal (z-score) [1],glycan array binding signal (z-score) [2],glycan array binding signal (z-score) (Fuc(a1-2)[Gal(a1-3)]Gal),glycan array binding signal (z-score) [3],glycan array binding signal (z-score) (Gal(a1-4)Gal(b1-4)Gal),glycan array binding signal (z-score) (Gal(a1-4)Gal(b1-4)GalNAc),glycan array binding signal (z-score) (Gal(a1-4)GlcNAc),glycan array binding signal (z-score) [4],glycan array binding signal (z-score) [5],glycan array binding signal (z-score) [6],glycan array binding signal (z-score) [7],glycan array binding signal (z-score) [8],glycan array binding signal (z-score) [9],glycan array binding signal (z-score) [10],glycan array binding signal (z-score) (Man(a1-3)[Man(a1-6)]Man),glycan array binding signal (z-score) [11],glycan array binding signal (z-score) [12],glycan array binding signal (z-score) [13],glycan array binding signal (z-score) [14],glycan array binding signal (z-score) [15],glycan array binding signal (z-score) [16],glycan array binding signal (z-score) [17],glycan array binding signal (z-score) [18],glycan array binding signal (z-score) [19],glycan array binding signal (z-score) [20],glycan array binding signal (z-score) (Gal4S(b1-4)GlcNAc),glycan array binding signal (z-score) (Gal6S(b1-4)GlcNAc),glycan array binding signal (z-score) (GlcA(b1-6)Gal),glycan array binding signal (z-score) [21],glycan array binding signal (z-score) (Neu5Ac(a2-3)Gal),glycan array binding signal (z-score) [22],glycan array binding signal (z-score) [23],glycan array binding signal (z-score) [24]
B1,1.93,-0.174,-0.14,-0.168,7.93,8.87,-0.225,0.641,-0.218,0.455,-0.069,-0.116,-0.028,-0.153,-0.147,-0.204,-0.187,–,–,–,–,–,–,–,–,–,–,–,–,–,–,–,–
B2,-0.37,–,–,–,–,–,–,–,–,–,–,–,–,2.91,–,–,–,-0.377,5.67,3.54,4.18,-0.339,5.8,-0.385,-0.363,-0.361,-0.39,-0.392,-0.371,-0.339,-0.076,-0.387,-0.394
